# Experimental data published in PubChem BioAssay (NCATS).
# Results filed as inconclusive are left out. Entries that show only a call come without a potency. A number with no mark means an inactive call. Calls of active or inactive are those of the source. The call rests on the fitted dose curve; in most records, active means well fitted activation curve with a large enough effect; inconclusive means small, poorly fitted or top-dose-only effect; inactive means no such curve, though single readings can be large or run the other way.
# Molecular target: Rap guanine nucleotide exchange factor 4 (Homo sapiens) (UniProt Q8WZA2)
# Sequence (Q8WZA2 whole entry, looked up): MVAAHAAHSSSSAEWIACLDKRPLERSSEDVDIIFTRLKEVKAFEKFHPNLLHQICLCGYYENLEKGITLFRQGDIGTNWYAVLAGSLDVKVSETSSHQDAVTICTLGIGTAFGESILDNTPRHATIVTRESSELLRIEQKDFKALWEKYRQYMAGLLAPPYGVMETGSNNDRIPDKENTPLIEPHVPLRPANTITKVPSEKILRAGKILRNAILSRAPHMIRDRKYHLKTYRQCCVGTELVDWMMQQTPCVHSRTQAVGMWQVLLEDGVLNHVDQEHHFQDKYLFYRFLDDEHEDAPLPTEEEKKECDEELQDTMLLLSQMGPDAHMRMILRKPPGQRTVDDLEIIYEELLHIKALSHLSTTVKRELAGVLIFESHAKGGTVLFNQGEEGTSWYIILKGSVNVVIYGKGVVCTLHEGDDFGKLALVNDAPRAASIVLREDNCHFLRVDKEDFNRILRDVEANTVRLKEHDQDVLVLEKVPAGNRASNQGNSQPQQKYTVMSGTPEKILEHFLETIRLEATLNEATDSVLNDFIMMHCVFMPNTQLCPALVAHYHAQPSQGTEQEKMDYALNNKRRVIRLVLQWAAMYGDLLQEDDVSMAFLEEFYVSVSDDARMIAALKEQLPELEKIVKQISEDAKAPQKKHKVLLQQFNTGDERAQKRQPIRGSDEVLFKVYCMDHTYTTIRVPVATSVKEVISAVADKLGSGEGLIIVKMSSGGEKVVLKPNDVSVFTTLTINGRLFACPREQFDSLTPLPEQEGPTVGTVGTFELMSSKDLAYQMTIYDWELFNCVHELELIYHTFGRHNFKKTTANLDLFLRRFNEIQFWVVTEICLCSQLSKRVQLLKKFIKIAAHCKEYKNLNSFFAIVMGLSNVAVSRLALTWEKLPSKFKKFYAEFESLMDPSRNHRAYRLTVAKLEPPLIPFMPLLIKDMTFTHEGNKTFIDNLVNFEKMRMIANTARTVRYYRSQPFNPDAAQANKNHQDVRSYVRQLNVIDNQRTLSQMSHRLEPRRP
# Test: Confirmatory qHTS for agonist of cAMP-regulated guanine nucleotide exchange factor 4 (EPAC2) (AID 1645884);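 further: nucleotide exchange releases bodipy-GDP from Rap1 and this lowers its fluorescence; nearly all actives have a fitted effect of over 65% in size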
# Conditions: EPAC2 GEF activity, Rap1B-BODIPY-GDP fluorescence; series mostly up to 154 µM
# Potency means the concentration at half of the fitted maximal effect.
SMILES,Potency,activation
CCOC(=O)C1(C)C=C(Nc2ccc(C(N)=O)cc2)C(=O)N1c1ccccc1 (stereo not given),inactive,
COc1cccc(/C=N/Nc2ccc(S(=O)(=O)Nc3ccccc3C(=O)O)cc2[N+](=O)[O-])c1O,,"3.64% [at 17.1 µM, percent relative to cAMP agonist control]"
Cc1ccc(NS(=O)(=O)c2cccc3cccnc23)c(Cl)c1,inactive,
NC(N)=N/N=C/c1ccc(OCc2ccc(Cl)cc2Cl)cc1,,"3.24% [at 17.1 µM, percent relative to cAMP agonist control]"
CC(=O)N1CCc2nc3sc(C(=O)c4ccc(F)cc4)c(N)c3c(C(F)(F)F)c2C1,inactive,
CC1(C)CC2CC(C)(CN2C(=O)c2cc(-c3ccccc3O)on2)C1 (stereo not given),,"10.5% [at 17.1 µM, percent relative to cAMP agonist control]"
O=C(O)c1ccc(Nc2nc(-c3cc4ccccc4oc3=O)cs2)cc1O,inactive,
COc1ccc(/C(O)=C/c2nc3ccccc3n(-c3ccccc3)c2=O)cc1,100 µM (active),
COC(/C(=N/O)c1ccc(Cl)cc1)c1ccccc1 (stereo not given),,"9.01% [at 17.1 µM, percent relative to cAMP agonist control]"
COc1ccc(CCn2c(O)cc3nn(-c4nc5ccccc5s4)c(=O)c-3c2C)cc1,inactive,
COc1ccc(CN(Cc2ccco2)C(=O)c2ccccc2F)cc1,inactive,
O=C(CSc1ncnc2[nH]ncc12)Nc1cccc(Oc2ccccc2)c1,,"10.9% [at 17.1 µM, percent relative to cAMP agonist control]"
CCOc1cc(/C=C2\SC(=Nc3ccc(CC)cc3)NC2=O)ccc1OCC(=O)O,inactive,
S=c1[nH]nc(-c2cc(-c3ccccc3)n[nH]2)n1/N=C/c1ccc(Cl)c(Cl)c1,,"2.21% [at 17.1 µM, percent relative to cAMP agonist control]"
CC1=CC(=C(C#N)c2nc3ccccc3s2)C=C(C)N1Cc1ccco1,inactive,
COc1ccc(C(=O)NCCn2cc(SCC(=O)NCCc3ccc(OC)c(OC)c3)c3ccccc32)cc1,inactive,
O=c1oc2c3c(ccc2c2ccccc12)OCN(Cc1cccc(Cl)c1)C3,inactive,
COc1cc(/C=C2\CCn3c2nc2cc(C(=O)O)ccc2c3=O)ccc1OC(F)F,inactive,
O=[N+]([O-])c1ccc(NS(=O)(=O)c2ccccc2)c(Cl)c1,inactive,
CC(/C=C1\SC(=S)N(c2ccc(C(=O)O)cc2)C1=O)=C\c1ccccc1,,"7.79% [at 17.1 µM, percent relative to cAMP agonist control]"

SMILES,Potency,activation
O=c1oc2ccc(Cl)cc2nc1/C=C(\O)c1cccs1,,"14.5% [at 17.1 µM, percent relative to cAMP agonist control]"
COc1ccc(C(=O)c2ccc(Br)cc2)c(OC)c1OC,inactive,
COc1ccc2c(c1)C(SCC(=O)NCCc1ccc(Cl)cc1)CC(C)(C)O2 (stereo not given),,"12.3% [at 17.1 µM, percent relative to cAMP agonist control]"
CCOc1ccc(/C=C2\SC(=S)N(NS(=O)(=O)c3ccccc3)C2=O)cc1OC,112 µM (active),
CCOC(=O)c1c(CSc2ccccc2)n(C)c2cc(Br)c(OCC(O)CNC(CO)(CO)CO)cc12 (stereo not given),89.1 µM (active),
COc1cc2ccccc2cc1C(=O)NC(=S)Nc1cccc(C(=O)O)c1,,"3.08% [at 17.1 µM, percent relative to cAMP agonist control]"
COc1cc2cc(Oc3ccc4ccc(=O)oc4c3)c(=O)oc2cc1O,,"1.41% [at 17.1 µM, percent relative to cAMP agonist control]"
Cc1cc(Br)cn2c(Cc3ccsc3)c(-c3ccco3)nc12,,"5.83% [at 17.1 µM, percent relative to cAMP agonist control]"
O=C(O)COc1ccccc1/C=N/Nc1ccc(S(=O)(=O)Nc2ccc(Cl)cc2)cc1[N+](=O)[O-],,"1.99% [at 17.1 µM, percent relative to cAMP agonist control]"
O=C(O)CC/C(=C\c1cccc(NC(=O)c2ccccc2Cl)c1)c1nc2ccccc2s1,inactive,
CNc1ccc(/C=C(\CCC(=O)O)c2nc3ccccc3s2)cc1[N+](=O)[O-],,"0% [at 17.1 µM, percent relative to cAMP agonist control]"
Cc1cc2nc3c(=O)n(Cc4ccccc4)c(=O)[nH]c3nc2cc1N,,"16.2% [at 17.1 µM, percent relative to cAMP agonist control]"
Cc1c(CCC(=O)O)c(=O)oc2cc(OCc3ccccc3Br)ccc12,inactive,
CCc1ccc(N=C2NC(=O)/C(=C/c3ccc(OCC(=O)O)cc3)S2)cc1,,"8.62% [at 17.1 µM, percent relative to cAMP agonist control]"
Cn1c(SCC(=O)Nc2cccc(C(=O)O)c2)nnc1-c1cc2cc(Br)ccc2o1,inactive,
CC1(Cc2cc(Cl)ccc2C(F)(F)F)C(=O)Nc2c(Cl)cccc21 (stereo not given),inactive,
O=C(N/N=C/c1ccc(O)c(O)c1)C1c2ccccc2Oc2ccccc21,inactive,
CC(C)(C)CNC(=O)c1cccc2c1C(=O)c1ccc(-c3cc4ccccc4o3)cc1S2(=O)=O,79.4 µM (active),
COc1cc(/C=C2\SC(=Nc3ccccc3)N(CCc3c[nH]c4ccccc34)C2=O)ccc1OC(C)C(=O)O (stereo not given),inactive,
CCOC(=O)c1cc(-c2ccc(/C=C3/C(=O)N(c4ccc(C(=O)O)cc4)N=C3C)o2)ccc1Cl,inactive,
